Records with an inconclusive call do not appear. Active and inactive are the calls of the source. How the source made its calls, unless noted: active means hit-call score of the fitted dose curve at least 0.9, where 1 is the maximum; inactive means score below 0.9.
Experiments:
[1] = ATG_TAL_CIS: Attagene CIS-FACTORIAL HepG2 Assay for human TAL Basal Promoter (AID 2282966); details: HepG2 Attagene cis-factorial TAL promoter reporter; actives raise or lower the signal;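 further: background control endpoint measuring basal TAL promoter reporter mRNA not a specific factor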
How it was run: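 Transiently transfected HepG2 (cis-regulated reporter units), 24 h treatment, mRNA read by fluorescent CE after RT-PCR; bidirectional fit, DMSO baseline.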

[2] = ATG_TGFb_CIS: Attagene CIS-FACTORIAL HepG2 Assay for human Transforming Growth Factor (TGF) (AID 2282967); details: HepG2 Attagene CIS TGFb reporter, mRNA transcription; actives raise or lower the signal
How it was run: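 Readout: fluorescently labeled reporter cDNA fragments resolved by capillary electrophoresis after RT-PCR. Transfected HepG2 cells dosed for 24 h; endogenous TF activity at TGFB1-linked cis element; gain or loss fitted relative to DMSO.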

[3] = ATG_VDRE_CIS: Attagene CIS-FACTORIAL HepG2 Assay for human Vitamin D Receptor Element (VDRE) (AID 2282968); details: HepG2 VDRE cis-reporter transcription, actives raise or lower the signal
How it was run: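 Readout is VDRE-driven reporter mRNA reflecting endogenous factor activity in human HepG2 cells, sampled 24 h post-dose. Quantification used labelled RT-PCR products separated by capillary electrophoresis; bidirectional analysis relative to DMSO.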

[4] = target: Steroid hormone receptor ERR1 (Homo sapiens) (UniProt P11474); test: ATG_ERRa_TRANS: Attagene TRANS-FACTORIAL HepG2 Assay for human Estrogen-Related Receptor alpha (ERRa) (AID 2282971; active means hit-call score of the fitted dose curve at least 0.9, where 1 is the maximum); details: HepG2 Attagene TRANS reporter, ERRa transactivation
Steroid hormone receptor ERR1 (Homo sapiens), sequence (P11474 whole entry, looked up, the tested form may be a part): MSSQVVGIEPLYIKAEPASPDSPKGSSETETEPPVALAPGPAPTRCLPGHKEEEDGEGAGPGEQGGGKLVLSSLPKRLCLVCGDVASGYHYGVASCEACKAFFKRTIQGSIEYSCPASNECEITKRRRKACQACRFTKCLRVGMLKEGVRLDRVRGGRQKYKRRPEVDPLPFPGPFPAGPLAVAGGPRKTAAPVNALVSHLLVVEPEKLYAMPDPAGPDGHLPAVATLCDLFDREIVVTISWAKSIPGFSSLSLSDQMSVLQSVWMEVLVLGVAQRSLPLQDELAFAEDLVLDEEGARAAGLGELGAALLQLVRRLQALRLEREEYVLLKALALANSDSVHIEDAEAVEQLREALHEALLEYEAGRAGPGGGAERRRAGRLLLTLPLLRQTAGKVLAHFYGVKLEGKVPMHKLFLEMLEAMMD
How it was run: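 HepG2 cells transiently transfected with multiplexed GAL4-UAS reporter units reading chimeric ERRa-Gal4 activity; 24 h compound exposure. Reporter mRNA measured by RT-PCR, 6-FAM labelling, HpaI digest and capillary electrophoresis; gain of signal fitted versus DMSO baseline.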

[5] = target: X-box-binding protein 1 (Homo sapiens) (UniProt P17861); test: ATG_Xbp1_CIS: Attagene CIS-FACTORIAL HepG2 Assay for human X-box Binding Protein 1 (XBP1) (AID 2282972); details: HepG2 XBP1 cis-element reporter, Attagene multiplex; actives raise or lower the signal
X-box-binding protein 1 (Homo sapiens), sequence (P17861 whole entry, looked up, the tested form may be a part): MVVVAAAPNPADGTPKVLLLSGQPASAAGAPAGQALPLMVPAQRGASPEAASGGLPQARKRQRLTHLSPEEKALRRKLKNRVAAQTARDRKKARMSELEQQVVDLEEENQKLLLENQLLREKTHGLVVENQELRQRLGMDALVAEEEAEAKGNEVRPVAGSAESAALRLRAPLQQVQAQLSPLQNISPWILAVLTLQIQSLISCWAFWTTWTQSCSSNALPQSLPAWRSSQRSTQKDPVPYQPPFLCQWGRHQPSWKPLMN
How it was run: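 Read-out: fluorescent reporter mRNA fragments resolved by capillary electrophoresis after RT-PCR. Human HepG2 liver cells carried transfected cis-promoter reporter units and were exposed to chemicals for 24 hours. Gain or loss of signal fitted relative to DMSO baseline.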

[6] = ATG_M_19_TRANS: Attagene TRANS-FACTORIAL HepG2 Assay for M19 Transcription Factor (Internal Marker) (AID 2282974; active means hit-call score of the fitted dose curve at least 0.9, where 1 is the maximum); details: HepG2 Attagene TRANS-FACTORIAL M19 internal marker reporter
How it was run: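 After transfection of HepG2 with GAL4-UAS-driven reporter constructs, cells are dosed for 24 h. Total RNA is reverse-transcribed, reporter sequences PCR-amplified and labelled, then HpaI-digested and sized by capillary electrophoresis.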

[7] = target: Glucocorticoid receptor (Homo sapiens) (UniProt P04150); test: ATG_GR_TRANS: Attagene TRANS-FACTORIAL HepG2 Assay for human Glucocorticoid Receptor (GR) (AID 2282978; active means hit-call score of the fitted dose curve at least 0.9, where 1 is the maximum;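 further: activators score as hits since higher reporter transcript over DMSO is fitted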); details: HepG2 Attagene TRANS GR reporter, mRNA transcription
Glucocorticoid receptor (Homo sapiens), sequence (P04150 whole entry, looked up): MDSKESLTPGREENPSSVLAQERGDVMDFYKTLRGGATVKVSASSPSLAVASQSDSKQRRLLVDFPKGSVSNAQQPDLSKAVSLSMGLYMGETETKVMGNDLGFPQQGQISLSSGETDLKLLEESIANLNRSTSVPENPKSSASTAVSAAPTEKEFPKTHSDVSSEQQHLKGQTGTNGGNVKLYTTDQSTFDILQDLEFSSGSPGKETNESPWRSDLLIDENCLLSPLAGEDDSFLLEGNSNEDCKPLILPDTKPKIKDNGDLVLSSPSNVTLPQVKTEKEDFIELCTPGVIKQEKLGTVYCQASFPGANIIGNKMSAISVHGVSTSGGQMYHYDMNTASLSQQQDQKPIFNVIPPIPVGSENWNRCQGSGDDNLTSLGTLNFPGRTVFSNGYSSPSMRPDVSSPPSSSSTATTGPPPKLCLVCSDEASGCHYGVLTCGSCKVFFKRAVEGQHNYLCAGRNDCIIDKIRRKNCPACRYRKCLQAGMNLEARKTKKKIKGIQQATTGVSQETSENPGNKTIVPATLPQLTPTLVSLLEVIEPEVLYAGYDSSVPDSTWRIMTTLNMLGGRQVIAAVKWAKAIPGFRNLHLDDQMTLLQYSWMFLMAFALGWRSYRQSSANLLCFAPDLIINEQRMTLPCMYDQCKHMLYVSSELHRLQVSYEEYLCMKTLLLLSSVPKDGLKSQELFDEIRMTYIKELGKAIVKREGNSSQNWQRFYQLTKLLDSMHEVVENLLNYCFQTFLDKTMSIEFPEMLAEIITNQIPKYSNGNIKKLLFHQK
How it was run: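 Multiplexed TRANS reporter system, HepG2; 24 h exposure; RNA → oligo(dT) RT → reporter-specific PCR → 6-FAM primer extension → HpaI cut → CE fluorescence. Gain-of-signal vs DMSO.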

[8] = target: Bile acid receptor (Homo sapiens) (UniProt Q96RI1); test: ATG_FXR_TRANS: Attagene TRANS-FACTORIAL HepG2 Assay for Farnesoid X Receptor (FXR) (AID 2282979; active means hit-call score of the fitted dose curve at least 0.9, where 1 is the maximum;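 further: hits raise reporter mRNA above DMSO so AC50 marks FXR activation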); details: HepG2 Attagene TRANS FXR-GAL4 reporter transcription
Bile acid receptor (Homo sapiens), sequence (Q96RI1 whole entry, looked up, the tested form may be a part): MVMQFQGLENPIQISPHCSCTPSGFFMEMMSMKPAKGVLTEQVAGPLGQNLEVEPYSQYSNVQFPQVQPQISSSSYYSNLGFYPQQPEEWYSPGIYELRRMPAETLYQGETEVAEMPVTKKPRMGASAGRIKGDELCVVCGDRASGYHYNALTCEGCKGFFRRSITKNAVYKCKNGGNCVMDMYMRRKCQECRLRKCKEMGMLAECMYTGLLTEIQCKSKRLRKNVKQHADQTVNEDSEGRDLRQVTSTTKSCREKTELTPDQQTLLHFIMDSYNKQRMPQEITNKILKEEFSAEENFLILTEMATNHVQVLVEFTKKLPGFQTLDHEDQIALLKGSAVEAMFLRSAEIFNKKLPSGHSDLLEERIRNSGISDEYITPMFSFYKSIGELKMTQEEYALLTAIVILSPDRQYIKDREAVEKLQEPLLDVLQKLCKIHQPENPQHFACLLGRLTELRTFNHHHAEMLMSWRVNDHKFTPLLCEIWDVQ
How it was run: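 HepG2 cells transiently transfected with reporter constructs in which a chimeric FXR-GAL4 protein drives a GAL4-UAS reporter; 24 h compound exposure. Reporter mRNA measured by RT-PCR, FAM labelling, HpaI digestion and capillary electrophoresis; gain-of-signal versus DMSO.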

[9] = target: Oxysterols receptor LXR-beta (Homo sapiens) (UniProt P55055); test: ATG_LXRb_TRANS: Attagene TRANS-FACTORIAL HepG2 Assay for human Liver X Receptor beta (LXRb) (AID 2282981; active means hit-call score of the fitted dose curve at least 0.9, where 1 is the maximum); details: HepG2 Attagene TRANS GAL4-LXRb reporter, mRNA
Oxysterols receptor LXR-beta (Homo sapiens), sequence (P55055 whole entry, looked up, the tested form may be a part): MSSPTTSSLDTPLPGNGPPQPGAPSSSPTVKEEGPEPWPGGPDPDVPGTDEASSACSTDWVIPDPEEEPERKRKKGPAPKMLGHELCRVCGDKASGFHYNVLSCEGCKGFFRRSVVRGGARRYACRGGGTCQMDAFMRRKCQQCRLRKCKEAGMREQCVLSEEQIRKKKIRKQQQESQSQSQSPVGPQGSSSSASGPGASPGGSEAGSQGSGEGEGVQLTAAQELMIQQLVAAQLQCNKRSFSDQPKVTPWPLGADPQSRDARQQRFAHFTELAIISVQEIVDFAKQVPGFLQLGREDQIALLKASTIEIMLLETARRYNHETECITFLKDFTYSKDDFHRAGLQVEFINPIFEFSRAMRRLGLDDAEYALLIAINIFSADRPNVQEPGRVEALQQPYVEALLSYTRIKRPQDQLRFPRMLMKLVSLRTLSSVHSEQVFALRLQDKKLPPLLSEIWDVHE
How it was run: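 After 24 h chemical treatment of transfected HepG2 cells carrying exogenous NR-Gal4 chimeras, reporter mRNA was quantified by fluorescent RT-PCR and capillary electrophoresis; activity taken as increase over DMSO controls.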

[10] = target: Transcriptional activator Myb (Homo sapiens) (UniProt P10242); test: ATG_Myb_CIS: Attagene CIS-FACTORIAL HepG2 Assay for human Myeloblastosis (Myb) Proto-Oncogene Transcription Factor (AID 2282986); details: HepG2 Attagene CIS-FACTORIAL Myb reporter transcription; actives raise or lower the signal
Transcriptional activator Myb (Homo sapiens), sequence (P10242 whole entry, looked up): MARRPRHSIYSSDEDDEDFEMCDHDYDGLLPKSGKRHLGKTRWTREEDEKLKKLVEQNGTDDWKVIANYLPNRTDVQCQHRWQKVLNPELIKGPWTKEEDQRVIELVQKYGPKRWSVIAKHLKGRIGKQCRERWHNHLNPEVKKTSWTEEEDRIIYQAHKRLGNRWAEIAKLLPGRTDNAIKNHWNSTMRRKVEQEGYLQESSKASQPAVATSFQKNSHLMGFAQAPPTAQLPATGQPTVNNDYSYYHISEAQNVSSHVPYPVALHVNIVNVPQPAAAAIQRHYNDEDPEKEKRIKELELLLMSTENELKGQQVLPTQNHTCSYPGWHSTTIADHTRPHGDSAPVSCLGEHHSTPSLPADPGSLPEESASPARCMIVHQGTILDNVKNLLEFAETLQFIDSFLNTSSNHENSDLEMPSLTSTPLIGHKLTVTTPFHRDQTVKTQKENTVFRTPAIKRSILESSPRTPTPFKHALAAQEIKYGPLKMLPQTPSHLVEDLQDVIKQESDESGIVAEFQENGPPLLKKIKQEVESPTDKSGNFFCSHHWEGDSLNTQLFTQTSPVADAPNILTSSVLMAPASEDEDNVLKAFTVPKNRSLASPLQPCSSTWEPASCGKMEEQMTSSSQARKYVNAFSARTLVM
How it was run: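 Endogenous transcription factor activity at a Myb-responsive cis element is reported in human liver HepG2 cells after 24 h chemical treatment. Reporter mRNA is detected by RT-PCR and capillary electrophoresis fluorescence, with DMSO as baseline.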

[11] = target: Nuclear respiratory factor 1 (Homo sapiens) (UniProt Q16656); test: ATG_NRF1_CIS: Attagene CIS-FACTORIAL HepG2 Assay for human Nuclear Respiratory Factor 1 (NRF1) Orphan Gene (AID 2282987); details: HepG2 NRF1 cis-element reporter, Attagene multiplex; actives raise or lower the signal
Nuclear respiratory factor 1 (Homo sapiens), sequence (Q16656 whole entry, looked up): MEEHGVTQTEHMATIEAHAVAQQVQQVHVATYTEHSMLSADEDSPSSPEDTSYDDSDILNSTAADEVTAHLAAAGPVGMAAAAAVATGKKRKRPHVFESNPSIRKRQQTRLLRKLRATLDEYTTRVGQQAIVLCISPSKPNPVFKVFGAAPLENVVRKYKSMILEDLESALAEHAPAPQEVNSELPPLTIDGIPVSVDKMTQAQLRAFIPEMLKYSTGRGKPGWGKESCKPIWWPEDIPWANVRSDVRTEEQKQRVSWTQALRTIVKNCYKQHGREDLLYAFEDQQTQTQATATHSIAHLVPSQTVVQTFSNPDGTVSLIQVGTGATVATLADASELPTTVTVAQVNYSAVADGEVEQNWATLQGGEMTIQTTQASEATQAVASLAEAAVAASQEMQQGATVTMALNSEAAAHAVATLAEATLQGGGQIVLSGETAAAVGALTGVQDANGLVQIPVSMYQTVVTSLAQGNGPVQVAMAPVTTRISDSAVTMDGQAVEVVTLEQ
How it was run: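 Human hepatoma HepG2 cells carrying transfected promoter-regulated reporter units were incubated with test chemicals for 24 h. Reporter transcripts were measured by RT-PCR plus capillary electrophoresis, and endpoints derived by bidirectional fitting with DMSO as baseline.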

[12] = target: Estrogen receptor (Homo sapiens) (UniProt P03372); test: ATG_ERa_TRANS: Attagene TRANS-FACTORIAL HepG2 Assay for human Estrogen Receptor alpha (ERa) (AID 2282970; active means hit-call score of the fitted dose curve at least 0.9, where 1 is the maximum); details: HepG2 Attagene TRANS ERa GAL4 reporter, mRNA
Estrogen receptor (Homo sapiens), sequence (P03372 whole entry, looked up, the tested form may be a part): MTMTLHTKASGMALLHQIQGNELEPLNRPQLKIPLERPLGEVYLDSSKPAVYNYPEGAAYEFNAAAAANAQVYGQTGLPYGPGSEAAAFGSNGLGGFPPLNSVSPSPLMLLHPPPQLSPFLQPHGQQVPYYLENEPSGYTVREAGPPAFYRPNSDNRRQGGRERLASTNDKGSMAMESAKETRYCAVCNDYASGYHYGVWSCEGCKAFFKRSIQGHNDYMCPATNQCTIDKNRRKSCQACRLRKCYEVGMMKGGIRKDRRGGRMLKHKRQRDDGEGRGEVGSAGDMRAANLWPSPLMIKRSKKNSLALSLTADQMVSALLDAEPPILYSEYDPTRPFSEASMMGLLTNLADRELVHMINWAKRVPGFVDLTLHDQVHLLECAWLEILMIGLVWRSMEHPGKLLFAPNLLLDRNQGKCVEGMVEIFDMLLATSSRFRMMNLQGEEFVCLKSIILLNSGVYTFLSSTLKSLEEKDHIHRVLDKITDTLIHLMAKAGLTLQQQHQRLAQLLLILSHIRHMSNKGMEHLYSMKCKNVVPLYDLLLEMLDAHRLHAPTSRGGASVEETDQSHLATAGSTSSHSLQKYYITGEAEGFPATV
How it was run: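 One of 30 multiplexed endpoints from a HepG2 TRANS system, this one reports ERa-Gal4-driven reporter mRNA. Transcripts were quantified 24 hours post-dosing by fluorescent RT-PCR and capillary electrophoresis, with activity scored as induction over DMSO.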

[13] = target: Hepatocyte nuclear factor 4-alpha (Homo sapiens) (UniProt P41235); test: ATG_HNF4a_TRANS: Attagene TRANS-FACTORIAL HepG2 Assay for human Hepatocyte Nuclear Factor 4 alpha (HNF4a) (AID 2282982; active means hit-call score of the fitted dose curve at least 0.9, where 1 is the maximum); details: HepG2 HNF4a transactivation reporter, mRNA readout
Hepatocyte nuclear factor 4-alpha (Homo sapiens), sequence (P41235 whole entry, looked up, the tested form may be a part): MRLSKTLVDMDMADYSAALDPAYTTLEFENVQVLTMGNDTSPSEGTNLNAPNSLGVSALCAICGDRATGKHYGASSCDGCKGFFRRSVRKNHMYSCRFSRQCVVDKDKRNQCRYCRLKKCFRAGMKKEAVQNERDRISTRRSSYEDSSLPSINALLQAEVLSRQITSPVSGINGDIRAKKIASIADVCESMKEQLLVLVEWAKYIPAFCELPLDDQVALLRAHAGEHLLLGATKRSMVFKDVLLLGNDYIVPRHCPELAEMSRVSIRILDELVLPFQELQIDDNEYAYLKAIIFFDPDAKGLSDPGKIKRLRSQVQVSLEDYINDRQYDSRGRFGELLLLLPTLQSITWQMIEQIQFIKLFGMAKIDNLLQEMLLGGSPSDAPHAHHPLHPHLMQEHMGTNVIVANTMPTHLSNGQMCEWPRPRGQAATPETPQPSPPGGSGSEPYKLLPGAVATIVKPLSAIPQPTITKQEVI
How it was run: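 Activity of an exogenous HNF4a–Gal4 fusion scored as induced GAL4-UAS reporter transcripts after 24 h chemical exposure of transfected human HepG2 cells. Read-out via RT-PCR with 6-FAM labelling and capillary electrophoresis; rise over DMSO baseline.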

[14] = ATG_M_06_TRANS: Attagene TRANS-FACTORIAL HepG2 Assay for M06 Transcription Factor (Internal Marker) (AID 2282983; active means hit-call score of the fitted dose curve at least 0.9, where 1 is the maximum;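 further: reporter transcript level by RT-PCR then capillary electrophoresis fluorescence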); details: HepG2 Attagene TRANS M06 internal marker reporter
How it was run: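 In this multiplexed HepG2 system, compounds are incubated 24 h with cells carrying GAL4-UAS reporter units. Reporter RNA is amplified and resolved by capillary electrophoresis, and induction is scored against DMSO.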

[15] = ATG_M_32_TRANS: Attagene TRANS-FACTORIAL HepG2 Assay for M32 Transcription Factor (Internal Marker) (AID 2282984; active means hit-call score of the fitted dose curve at least 0.9, where 1 is the maximum;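 further: transcript level of a background control reporter unit measured by RT-PCR and capillary electrophoresis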); details: HepG2 Attagene TRANS M32 internal marker reporter
How it was run: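 Internal background reporter in transfected HepG2: after 24 h chemical exposure, RNA reverse-transcribed, reporter cDNA amplified, fluorescently labelled and HpaI-cut, then sized by capillary electrophoresis. Gain of signal fitted against DMSO control.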

[16] = target: Nuclear receptor subfamily 4 group A member 2 (Homo sapiens) (UniProt P43354); test: ATG_NURR1_TRANS: Attagene TRANS-FACTORIAL HepG2 Assay for human Nuclear Receptor Related Protein 1 (NURR1) (AID 2282985; active means hit-call score of the fitted dose curve at least 0.9, where 1 is the maximum); details: HepG2 Attagene TRANS reporter, mRNA readout
How it was run: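 Reporter transcript induction, measured by RT-PCR with fluorescent labelling, HpaI digestion and capillary electrophoresis, after 24 hr dosing of human HepG2 cells transiently expressing an exogenous NR-Gal4 fusion with GAL4-UAS-driven reporters; DMSO as baseline.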

[17] = ATG_GAL4_TRANS: Attagene TRANS-FACTORIAL HepG2 Assay for GAL4 (Internal Marker) (AID 2282976; active means hit-call score of the fitted dose curve at least 0.9, where 1 is the maximum); details: HepG2 Attagene TRANS GAL4 internal marker reporter
How it was run: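 HepG2 cells transiently transfected with multiplexed GAL4-UAS reporter constructs were dosed for 24 h. Reporter mRNA was measured by RT-PCR, 6-FAM primer extension, HpaI digestion and capillary electrophoresis, and gain of signal was fitted relative to DMSO.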

[18] = target: Oxysterols receptor LXR-alpha (Homo sapiens) (UniProt Q13133); test: ATG_LXRa_TRANS: Attagene TRANS-FACTORIAL HepG2 Assay for human Liver X Receptor alpha (LXRa) (AID 2282980; active means hit-call score of the fitted dose curve at least 0.9, where 1 is the maximum); details: HepG2 Attagene TRANS reporter, LXRa transactivation
How it was run: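 HepG2 cells were transiently transfected with multiplexed reporter units driven by chimeric LXRa–GAL4 fusion proteins, then dosed for 24 h. Reporter mRNA was quantified by RT-PCR, fluorescent labelling and capillary electrophoresis; gain of signal fitted against DMSO baseline.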

Measured: AC50

CC(=O)[C@@]1(O)CC[C@H]2[C@@H]3C[C@H](C)C4=CC(=O)C=C[C@]4(C)[C@@]3(F)[C@@H](O)C[C@@]21C
active: [7] 0.221 µM
not listed: [12] | [13] | [14] | [15] | [16] | [17] | [18]
inactive: all other assays above

CCCCCCCC/C=C\CCCCCCCC(=O)OCCO
not listed: [4] | [6] | [8] | [9] | [17] | [18]
inactive: all other assays above

CC(C)(c1cc(Br)c(OCCO)c(Br)c1)c1cc(Br)c(OCCO)c(Br)c1
active: [1] 27 µM | [3] 1.22 µM | [5] 30.1 µM | [16] 21.5 µM | [11] 46.7 µM
inactive: [2] | [12] | [9] | [13] | [15] | [10]

Cn1c([N+](=O)[O-])cnc1COC(N)=O
inactive: [1] | [2] | [3] | [4] | [5] | [6] | [9] | [16] | [10] | [11]

COc1c2ccoc2cc2oc(=O)ccc12
not listed: [4] | [6] | [7] | [8] | [15] | [17] | [18]
inactive: all other assays above

CCCCCCCCCCCCCCCC[N+](C)(C)CC
active: [3] 9.07 µM | [11] 9.68 µM
not listed: [6] | [7] | [12] | [13] | [17] | [18]
inactive: all other assays above

OC1CCCC1
not listed: [7] | [8] | [12] | [13] | [18]
inactive: all other assays above

CC/C=C\C/C=C\C/C=C\CCCCCCCC(=O)O
active: [3] 62.7 µM | [5] 160 µM
not listed: [4] | [6] | [7] | [13] | [16] | [17]
inactive: all other assays above

COc1ccc2nc(N)sc2c1
not listed: [4] | [6] | [8] | [9] | [17]
inactive: all other assays above

CCCCCCCCCCCSCC(=O)O
active: [1] 100 µM | [2] 100 µM | [3] 80.2 µM | [5] 100 µM | [16] 23 µM | [11] 77.7 µM
inactive: [4] | [6] | [17] | [7] | [14] | [15] | [10]
